Test results taken from PubChem BioAssay (NCI).
This is part of a sample that, as a whole, favours compounds with a hit. Of some 83,000 tested, about 20% had one in any assay.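 For each line, cells grew in 96-well plates with the test compound present at a single concentration for 48 hours.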 Values without a mark were called inactive. The source made the active and inactive calls. Rule for the calls: active = growth percent below 10; inactive = the rest. Where a SMILES comes first, the peptide text is derived from it. [ ]: non-standard residue; d: D form. ξ: configuration not given here. ξD = NC(CC(=O)O)C(=O)O

Legend:
Experiment in all cases: NCI-60 one-dose screen, 48 h (100 = growth as untreated, 0 = no growth, -100 = all killed)
[1] = tested on: DU-145 prostate; settings: 10 µM unless noted
[2] = tested on: K-562 leukemia; settings: 10 µM unless noted
[3] = tested on: MALME-3M melanoma; settings: 10 µM unless noted
[4] = tested on: RXF 393 renal; settings: 10 µM unless noted
[5] = tested on: SF-268 CNS; settings: 10 µM unless noted
[6] = tested on: SF-295 CNS; settings: 10 µM unless noted
[7] = tested on: SF-539 CNS; settings: 10 µM unless noted
[8] = tested on: UACC-257 melanoma; settings: 10 µM unless noted
[9] = tested on: M14 melanoma; settings: 10 µM unless noted
[10] = tested on: HCT-15 colon; settings: 10 µM unless noted
[11] = tested on: HT29 colon; settings: 10 µM unless noted
[12] = tested on: SNB-75 CNS; settings: 10 µM unless noted
[13] = tested on: SNB-19 CNS; settings: 10 µM unless noted
[14] = tested on: U251 CNS; settings: 10 µM unless noted
[15] = tested on: PC-3 prostate; settings: 10 µM unless noted
[16] = tested on: SK-MEL-5 melanoma; settings: 10 µM unless noted
[17] = tested on: UACC-62 melanoma; settings: 10 µM unless noted
[18] = tested on: SK-MEL-28 melanoma; settings: 10 µM unless noted
[19] = tested on: MDA-MB-231 breast; settings: 10 µM unless noted
[20] = tested on: LOX IMVI melanoma; settings: 10 µM

Row | Compound | growth [1] | growth [2] | growth [3] | growth [4] | growth [5] | growth [6] | growth [7] | growth [8] | growth [9] | growth [10] | growth [11] | growth [12] | growth [13] | growth [14] | growth [15] | growth [16] | growth [17] | growth [18] | growth [19] | growth [20]
1 | CCCOC(=O)c1nc(N(CC2CCCCC2)C(=O)NC)sc1/N=C/c1ccccc1 | 44.7% | 2.2% (active) | 12.4% | -8.78% (active) | 32% | 15.1% | -27.9% (active) | 37.5% | 6.82% (active) | -70.3% (active) | -37.7% (active) | -11.1% (active) | 24.5% | 5.96% (active) | 25.3% | -11.9% (active) | 4.74% (active) | 35% |  | 
2 | COc1ccc(C(Cn2ccnc2)Sc2ccc(Cl)c(Cl)c2)cc1 (centres undefined) | 100% | 56.2% | 96.1% |  | 90.9% |  | 95.6% | 92.1% | 71.6% | 79.7% | 59.6% | 89.2% | 98.6% |  | 63.1% | 66.5% | 77.6% | 85.3% | 79.1% | 84.4%
3 | O=C(/C(Cl)=N/O)c1ccc(-c2ccccc2)cc1 | 109% | 63.8% | 24.8% | 95.4% | 101% | 104% | 96.4% | 99.7% | 96.7% | 94.5% | 80.1% | 113% | 105% | 96.1% | 98.6% | 98.7% | 97.9% | 110% |  | -41.5% (active)
4 | CCCCCCCCCCCC[n+]1ccc2ccccc2c1 | 8.38% (active) | -18.4% (active) |  | -6.08% (active) | -72.7% (active) | -40.3% (active) | -47.8% (active) | -39.2% (active) | -84.2% (active) | 25% | 0.914% (active) | -21% (active) | -19.8% (active) | -53.5% (active) | -34.1% (active) | -93.7% (active) | -62.1% (active) | -28.6% (active) | -18% (active) | -75% (active)
5 | NNc1ccc(Cl)cc1Cl | 108% | 13.4% | 104% | 102% | 71.7% | 76.6% | 94.5% |  | 67.6% | 79.8% | 94.2% | 80.7% |  | 76.4% | 60.4% | 86.1% | 37.2% | 120% |  | 67.5%
6 | Cc1onc(-c2ccccc2)c1C(=O)N/N=C/c1cc(Cl)cc(Cl)c1O | 44.6% | 29.4% |  | 64.1% | 34.1% | -5.54% (active) | 16.5% | 17.4% | 14.3% | 25.6% | 42.2% | 61.4% |  | 25% | 46.2% | 9.32% (active) | 10.9% | 51.3% | 34.4% | 11.2%
7 | O=C(CCl)N1c2ccccc2Sc2c1ccc1ccccc21 | 93.9% | 55.7% |  | 70.4% | 70.4% | 94.5% | 84.7% | 89.4% | 61.1% | 39% | 69.4% | 60.2% |  | 63.8% | 70.6% | 84.5% | 78% | 111% | 76.4% | 
8 | CCCCCCCCCCCC[S+](C)CC(=O)[O-] (centres undefined) | 54.8% | 30.7% | 51.2% | 0.613% (active) | 30.6% | 38.6% | 53.7% | 56.7% | 43.7% | 84.6% | 44.7% | 29.7% |  | 43.7% | 25% | -62.3% (active) | 31.8% | 62.9% |  | 32.9%
9 | O=C(Cc1nc2cc(Cl)c(Cl)cc2nc1CC(=O)c1cccnc1)c1cccnc1 | 93.5% | 49.6% | 65.5% | 87.9% | 82.2% | 94.1% | 78.7% | 95.7% | 76.5% | 57.2% | 71.6% | 88.4% |  | 89.3% | 70.2% | 81.7% | 71.4% | 87.1% |  | 65.4%
10 | CCOC(=O)C1=NN(c2ccccc2)C(=O)/C1=C\N1C(=O)/C(=C/c2cccc(O)c2)SC1=S | 96.8% | 100% |  | 101% | 91.7% | 104% | 107% | 98.3% | 89.6% | 109% | 111% | 97.2% | 94.4% | 89% | 88% | 95% | 91.9% | 111% | 87.6% | 88%
11 | COc1cc(NC(=O)C2=C(C)NC(C)=C(C(=O)Nc3cc(OC)c(Cl)cc3OC)C2c2cccc([N+](=O)[O-])c2)c(OC)cc1Cl | 58.4% | 33.4% | 37.5% | 36.7% | 39.3% | 26.3% | 31.8% | 46.9% | 20.1% | 14.3% | 40.6% | 45.3% |  |  | 16.8% | -5.53% (active) | 27.6% | 24.4% |  | 22.8%
12 | CCCCCCCCCCCCCCCCCC[S+](C)CC (centres undefined) | 64.3% | 47.9% |  | -81% (active) | 30.6% | 68.8% | 31% | 45.8% | 4.94% (active) | 38.8% | 4.75% (active) | -25.1% (active) |  | -57.5% (active) | 36.3% | -99.1% (active) | 19.3% | 48.6% | -2.38% (active) | -51.6% (active)
13 | CCOC(=O)C1=C(C(=O)c2ccccc2)C(c2cccc([N+](=O)[O-])c2)C(C(=O)c2ccccc2)=C(C(=O)OCC)N1 | 97% | 21.5% | 93.1% | 79.3% | 93.9% | 90.2% | 95.7% | 105% | 89.9% | 66.4% | 94.3% | 88.4% |  | 79.9% | 86% | 95.9% | 70.2% | 95.6% |  | -57.6% (active)
14 | Cc1cc2nc(CC(=O)c3ccncc3)c(=O)[nH]c2cc1C | 100% | 91.1% | 109% | 96.4% | 94.2% | 92% | 60.8% | 107% | 106% | 94.6% | 105% | 86.2% |  | 77.2% | 95.6% | 98.1% | 88.9% | 109% |  | 106%
15 | OC(Cc1cc(CC(O)(C(F)(F)F)C(F)(F)F)nc(CC(O)(C(F)(F)F)C(F)(F)F)c1)(C(F)(F)F)C(F)(F)F | 24.9% | 9.94% (active) |  | -17.2% (active) | 12.9% | -8.82% (active) | -1.21% (active) | -28.3% (active) | 13.7% | 9.46% (active) | -12.1% (active) | -8.76% (active) | 16% |  | 4.38% (active) | -83.3% (active) | -10.6% (active) | 26.5% | -45.6% (active) | 0.881% (active)
16 | NCC(=O)NC(CC(=O)O)C(=O)O (centres undefined) (H-Gly-[ξD]-OH) | 105% | 106% | 98.1% | 109% | 107% | 101% | 99.3% | 96.5% | 104% |  | 98.2% | 98.6% |  | 103% | 86.7% | 101% | 91.4% | 104% |  | 103%
17 | CC1(C)OCC(COC(c2ccccc2)(c2ccccc2)c2ccccc2)O1 (centres undefined) | 100% | 111% |  | 116% | 94.2% | 99.2% | 104% | 91.7% | 95.1% | 100% | 91.9% | 89.3% | 100% | 95.3% | 89.2% | 105% | 99.3% | 103% | 91.7% | 89.1%
18 | Oc1ccc2c(c1)CCc1ccccc1-2 | 109% | 121% |  | 92.6% | 92.1% | 96.3% | 89.9% | 99.2% | 102% | 92.6% | 95% | 56.1% | 102% | 95.9% | 99.2% | 97.8% | 104% | 105% | 111% | 107%
